Some test systems named below: T-47D breast; BT-549 breast; MDA-MB-435 melanoma; SW-620 colon; MCF7 breast; HCT-116 colon; HCC-2998 colon; KM12 colon.
What all share (experiment): NCI-60 one-dose screen, 48 h (100 = growth as untreated, 0 = no growth, -100 = all killed)
Settings in all cases: 10 µM unless noted

The panel holds about 83,000 compounds, 20% with a hit somewhere; the sample as a whole holds those more often.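 Testing used 96-well plates and a 48-hour single-concentration exposure. Example: -40 means 40% of the starting cells died.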 Unmarked numbers belong to inactive results. Active and inactive are the calls of the source. Rule for the calls: active = growth percent below 10; inactive = the rest.

For `COc1ccc(/C=C/C(c2cc(OC)c(OC)c(OC)c2)n2ccnc2)cc1O` (stereo not drawn), the growth in the assay with T-47D breast was 40.6%; with BT-549 breast, 44.3%; in the assay on MDA-MB-435 melanoma, -25.6% (active); in the assay with SW-620 colon, 17.4%; in the assay with MCF7 breast, 17.9%; in the assay on HCT-116 colon, 16.7%. Further, the figures for the growth with HCC-2998 colon and in the assay on KM12 colon were 77% and 29%, respectively.

For `Nc1c(C(=O)Nc2cccc(Cl)c2)sc2nc3c(cc12)CCCC3`, the growth is 80.8% with T-47D breast; 93.1% in the assay on BT-549 breast; 34.4% in the assay with MDA-MB-435 melanoma; 92.3% in the assay on SW-620 colon; 71.6% in the assay on MCF7 breast; 91.6% in the assay with HCT-116 colon. For the same compound, the values for the growth in the assay on HCC-2998 colon and with KM12 colon were 91.4% and 77.6%, respectively.

On to `CC1(C)C(N)=Nc2cc(OCCCN3Cc4ccccc4C3)c(OCC3CC3)cc21`, for which the growth with T-47D breast was 45.8%; in the assay on BT-549 breast it was 76.5%; with MDA-MB-435 melanoma, 66.6%; with SW-620 colon it was 87.8%; in the assay on MCF7 breast, 50.4%; with HCT-116 colon, 49.2%. Besides, the results for the growth in the assay with HCC-2998 colon and in the assay on KM12 colon were 11.9% and 84.2%, respectively.

Take `Nc1ccc(-c2csc(-n3[nH]c(=O)ccc3=O)n2)cc1`: the growth in the assay on T-47D breast is 98.5%; in the assay with BT-549 breast it was 92%; in the assay with MDA-MB-435 melanoma it was 103%; in the assay on SW-620 colon, 104%; in the assay with MCF7 breast it was 86.6%; with HCT-116 colon, 94%. Moreover, the growth with HCC-2998 colon is 112%; in the assay with KM12 colon, 104%.

With `CCOC(=O)CC1CSC(Nc2ccccc2)=N1` (stereo not drawn), the growth in the assay on T-47D breast was 87.9%; with BT-549 breast, 114%; in the assay on MDA-MB-435 melanoma, 105%; in the assay with SW-620 colon it was 108%; with MCF7 breast, 89.7%; in the assay with HCT-116 colon, 107%. For the same compound, the growth is 102% in the assay with HCC-2998 colon and 99% in the assay on KM12 colon.

As for `O=C1NC(=O)/C(=C/c2c(-c3ccccc3)nc3sc(COc4ccccc4)nn23)S1`, the growth was 89.4% with T-47D breast; 92.8% with BT-549 breast; 102% in the assay on MDA-MB-435 melanoma; 105% with SW-620 colon; 83.5% in the assay on MCF7 breast; 89.3% with HCT-116 colon. In addition, the growth in the assay on HCC-2998 colon was 107%; with KM12 colon, 100%.

Turning to `COc1cc(/C=N/Nc2ccc(Br)cc2)cc(OC)c1OC`, the growth in the assay with T-47D breast is 30.8%; in the assay on BT-549 breast, 95.1%; in the assay with MDA-MB-435 melanoma, 39.5%; with SW-620 colon, 46.8%; with MCF7 breast it was 51%; in the assay with HCT-116 colon, 60.8%. The results for the growth in the assay with HCC-2998 colon and in the assay with KM12 colon were 45.7% and 16.3%, respectively.

As for `O=P(O)(O)OCC1OC(n2cnc3c(NCc4ccco4)ncnc32)C(O)C1O` (stereo not drawn), the growth in the assay on T-47D breast is 42.5%; in the assay with BT-549 breast, -12.3% (active); with MDA-MB-435 melanoma it was 16.2%; with SW-620 colon, 14.8%; in the assay with MCF7 breast, 0.586% (active); in the assay on HCT-116 colon, -31.1% (active). The growth in the assay with HCC-2998 colon is 0.214% (active); with KM12 colon, 44.1%.

With `Cc1ccc(S(=O)(=O)c2nc(-c3ccccc3)oc2Sc2nc3ccccc3s2)cc1`, the growth in the assay on T-47D breast was 62.7%; in the assay with BT-549 breast it was 17.6%; in the assay on MDA-MB-435 melanoma it was 54.7%; in the assay with SW-620 colon, 54.7%; in the assay on MCF7 breast, 58%; in the assay with HCT-116 colon it was -1.16% (active). The growth in the assay with HCC-2998 colon was 107%; in the assay with KM12 colon, 97.2%.

In the case of `N=c1c(S(=O)(=O)c2ccccc2)cc2c(=O)n3ccccc3nc2n1CC1CCCO1` (stereo not drawn), the growth is 104% in the assay with T-47D breast; 101% with BT-549 breast; 109% with MDA-MB-435 melanoma; 96.1% in the assay with SW-620 colon; 106% in the assay on MCF7 breast; 105% with HCT-116 colon. Moreover, the growth was 105% in the assay on HCC-2998 colon and 108% with KM12 colon.

On to `CCOC(=O)C(Cc1ccc(OC)cc1)C(=O)OCC`, for which the growth in the assay with T-47D breast was 20.7%; with BT-549 breast, -9.62% (active); in the assay on MDA-MB-435 melanoma, 14.7%; with SW-620 colon, 35.1%; in the assay on MCF7 breast, 17.1%; in the assay on HCT-116 colon, 17.8%. For the same compound, the growth in the assay on HCC-2998 colon was 55.5%; with KM12 colon, 7.78% (active).

Take `COc1cc(/C=C/C(=O)c2ccc(-n3cc(CN4CCN(c5cc6c(cc5F)c(=O)c(C(=O)O)cn6C5CC5)CC4)nn3)cc2)ccc1O`: the growth with T-47D breast is 75.3%; in the assay with BT-549 breast it was 90.4%; in the assay on MDA-MB-435 melanoma, 74%; with SW-620 colon it was 85.4%; with MCF7 breast, 37.6%; in the assay on HCT-116 colon, -53.4% (active). Also, the growth was 59.3% in the assay with HCC-2998 colon and 29.9% with KM12 colon.

Consider `O=c1cc(-c2ccccc2)[nH]c2ncc(-c3ccc(F)cc3)n12`, for which the growth in the assay on T-47D breast is 74.3%; in the assay with BT-549 breast it was 64.1%; in the assay with MDA-MB-435 melanoma, -12% (active); with SW-620 colon it was 40.3%; in the assay on MCF7 breast, 57.8%; in the assay on HCT-116 colon, 51.3%. Also, the growth in the assay with HCC-2998 colon was 75.6%; with KM12 colon it was 44.4%.

In the case of `COC(=O)c1c2c(c(C)[n+]([O-])c1C)C(=O)C(NCc1cccc(Cl)c1)=CC2=O`, the growth was 6% (active) in the assay on T-47D breast; 49.3% with BT-549 breast; -68.5% (active) in the assay with MDA-MB-435 melanoma; 7.1% (active) with SW-620 colon; -36% (active) with MCF7 breast; 1.18% (active) in the assay on HCT-116 colon. The growth is 15.3% with HCC-2998 colon and 17.7% with KM12 colon.

As to `C=C1CC[C@@H]2C(C)(C)[C@@H](O)CC[C@@]2(C)[C@@H]1COc1ccc2ccc(=O)oc2c1`, the growth is -12.4% (active) in the assay with T-47D breast; 72.7% in the assay on BT-549 breast; 81.5% in the assay on MDA-MB-435 melanoma; 99.4% in the assay with SW-620 colon; 50.2% in the assay on MCF7 breast; 76.6% in the assay with HCT-116 colon. Moreover, the values for the growth in the assay with HCC-2998 colon and in the assay with KM12 colon were 92.3% and 70%, respectively.

As to `S=C(c1ccc2c(c1)OCO2)N1CCN(c2cccc(Cl)c2)CC1`, the growth is 11.6% in the assay on T-47D breast; 52.4% in the assay with BT-549 breast; -37.7% (active) in the assay with MDA-MB-435 melanoma; 4.12% (active) with SW-620 colon; -0.55% (active) in the assay on MCF7 breast; 13.7% in the assay with HCT-116 colon. In addition, the figures for the growth in the assay on HCC-2998 colon and in the assay on KM12 colon were -13.1% (active) and 12.6%, respectively.

Source of the values: PubChem BioAssay (NCI).
